Reference: PubChem BioAssay AID2284349 (EPA ToxCast)
Inconclusive results are not listed. The source made the active and inactive calls. Rule for the calls: active = hit-call score of the fitted dose curve at least 0.9, where 1 is the maximum; inconclusive = response in the unintended direction; inactive = score below 0.9.

molecular target: frog Peroxisome Proliferator-activated Receptor-gamma (PPARg), pparg (gene 397769) (UniProt P37234); test: ATG_frPPARg_EcoTox2: Attagene TRANS-FACTORIAL EcoTox-2 HepG2 Assay for frog Peroxisome Proliferator-activated Receptor-gamma (PPARg)
Method: ATG_EcoTox2 is a cell-based, multiplexed assay created by modifying the existing Attagene TRANS-FACTORIAL system to include a panel of nuclear receptors from some or all the following species: human (Homo sapiens), african clawed frog (Xenopus laevis), rainbow trout (Oncorhynchus mykiss), japanese medaka (Oryzias latipes), and zebrafish (Danio rerio). The ECOTOX2-FACTORIAL format uses HepG2, a human liver cell line, with measurements taken at 24 hours after chemical dosing in a 24-well plate. ATG_frPPARg_EcoTox2 is one of 29 assay components calculated in the ATG_EcoTox2 assay. It is designed to make measurements of mRNA induction, a form of inducible reporter, as detected with fluorescence intensity signals by Reverse transcription polymerase chain reaction (RT-PCR) and Capillary electrophoresis technology.The assay endpoint ATG_frPPARg_EcoTox2 was analyzed in the positive analysis fitting direction relative to DMSO as the negative control and baseline of activity. Using a type of inducible reporter, measures of mRNA for gain-of-signal activity can be used to understand the reporter gene at the transcription factor-level as they relate to the gene PPARg. Furthermore, this assay endpoint can be referred to as a primary readout, because this assay has produced multiple assay endpoints where this one serves a reporter gene function. To generalize the intended target to other relatable targets, this assay endpoint is annotated to the nuclear receptor intended target family, where the subfamily is non-steroidal.
Human liver HepG2 cells are transiently transfected with multiple reporter transcription units (MRTUs) in 6-well plates using FuGene 6 reagent (Roche; 3 ml FuGene/1 mg DNA). The MRTU constructs are regulated by a cis-regulating element (promoter). Each RTU expresses a GAL4-UAS that regulates the transcription of a nearby target reporter gene sequence. A major difference between the CIS and TRANS system is that in CIS activities of endogenous TFs are measured, whereas the TRANS assay evaluates changes in activities of exogenous, chimeric NR-Gal4 proteins. […] At the end of 24 hour incubation, total RNA was isolated using TriZol reagent (Invitrogen). The isolated RNA is then reverse-transcribed using oligo(dT) primer and Mo-MLV reverse transcriptase (Invitrogen) with DNAse I (Ambion) treatment for 30 min. The one-tenth of the produced cDNA was amplified by PCR using Taq DNA polymerase (Invitrogen) and two reporter sequence-specific primers. The PCR products were fluorescently labeled by primer extension with 6-arboxyfluorescein (6-FAM) 5'-labeled reporter sequence-specific primer (2 min at 95 C, 20 s at 68 C and 10 min at 72 C) and these products were digested with 5U of HpaI (New England Biolabs) for 2h at 37 C. The fragments were purified using Qiaquick PCR columns (Qiagen), analyzed on an ABI 3130xL genetic analyzer (Applied Biosystems) with peak positions identified by using a set of X-rhodamine (ROX)-labeled MapMarker1000 molecular weight standards (BioVentures). The raw capillary electrophoresis data was processed using Attagraph software (Attagene).

frog Peroxisome Proliferator-activated Receptor-gamma (PPARg), pparg (gene 397769), sequence (P37234 whole entry, looked up): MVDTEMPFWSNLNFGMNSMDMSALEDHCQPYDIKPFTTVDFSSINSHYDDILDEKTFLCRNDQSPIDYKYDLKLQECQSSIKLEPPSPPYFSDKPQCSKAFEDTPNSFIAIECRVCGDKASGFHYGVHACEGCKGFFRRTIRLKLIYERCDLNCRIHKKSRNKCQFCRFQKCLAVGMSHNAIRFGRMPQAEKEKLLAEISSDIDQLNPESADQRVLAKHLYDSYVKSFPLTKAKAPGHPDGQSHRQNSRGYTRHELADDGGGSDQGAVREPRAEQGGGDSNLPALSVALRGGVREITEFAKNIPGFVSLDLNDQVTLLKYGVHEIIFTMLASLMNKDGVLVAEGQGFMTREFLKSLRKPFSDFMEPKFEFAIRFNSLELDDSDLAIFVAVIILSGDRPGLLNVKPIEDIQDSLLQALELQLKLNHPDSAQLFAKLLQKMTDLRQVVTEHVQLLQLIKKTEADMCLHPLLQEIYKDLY

Question: Which outcome does the source give for `C=C(c1ccc(C(=O)O)cc1)c1cc2c(cc1C)C(C)(C)CCC2(C)C` here?
Answer: inactive

Question: `CC(C)OC(=O)C(C)(C)Oc1ccc(C(=O)c2ccc(Cl)cc2)cc1` was tested. Which outcome did it give?
Answer: inactive

Question: With `Cc1ccc(C)c(OCCCC(C)(C)C(=O)O)c1` as the compound, how does the outcome read?
Answer: inactive

Question: With `C[C@@H]1C[C@H]2[C@@H]3CCC4=CC(=O)C=C[C@]4(C)[C@@]3(F)[C@@H](O)C[C@]2(C)[C@@]1(O)C(=O)COP(=O)(O)O` as the compound, how does the outcome read?
Answer: inactive

Question: How did the outcome turn out when `Cc1cccc(Nc2cc(Cl)nc(SCC(=O)O)n2)c1C` was run?
Answer: inactive

Question: How did the outcome turn out when `CC(C)(Oc1ccc(Cl)cc1)C(=O)O` was run?
Answer: inactive

Question: With `CC(c1cc2ccccc2s1)N(O)C(N)=O` (stereo not drawn) as the compound, how does the outcome read?
Answer: inactive

Question: Which outcome does the source give for `CC(C)(Oc1ccc(CCNC(=O)c2ccc(Cl)cc2)cc1)C(=O)O` here?
Answer: inactive
